Assay results as given in PubChem BioAssay (EPA / NIEHS).
Values joined by “and” are separate entries in the source; they are usually repeats but may differ in a detail not shown here. Identical values can stand only once. Inconclusive results are not listed. The source holds several records for some structures; these can differ, active in one and inactive in another. Active and inactive are the calls of the source. Rule for the calls: active = hit-call score of the fitted dose curve at least 0.9, where 1 is the maximum; inconclusive = response in the unintended direction; inactive = score below 0.9.

The compounds below were run on rat CYP3A1, gene 25642 (assay: NVS_ADME_rCYP3A1: NovaScreen (NVS) CYP450-related Enzyme Activity (ADME) Assay for rat CYP3A1 (AID 2283126)).
Summary of the method: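 Cell-free recombinant CYP assay with fluorescent substrate, read 0.5 h after dosing. Screened at 10 uM in duplicate, hits at up to 20 uM in concentration-response; loss of signal versus acetonitrile baseline.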

Row | SMILES | AC50 | outcome
1 | CCCCNC(=O)OCC#CI | 1.46 µM (active) and 4.29 µM (active) | –
2 | Cc1ccc(-c2c(Cl)nc(C#N)n2S(=O)(=O)N(C)C)cc1 | 2.88 µM (active) | –
3 | COc1ccc(C(c2ccc(OC)cc2)C(Cl)(Cl)Cl)cc1 | – | inactive
4 | COP(=S)(OC)Oc1nc(Cl)c(Cl)cc1Cl | – | inactive
5 | OC(c1ccc(Cl)cc1)(c1cncnc1)c1ccccc1Cl (stereo not drawn) | 2.92 µM (active) | –
6 | CCCC1COC(Cn2cncn2)(c2ccc(Cl)cc2Cl)O1 (stereo not drawn) | 2.08 µM (active) | –
7 | CON(C)C(=O)Nc1ccc(Cl)c(Cl)c1 | – | inactive
8 | N#CC(CCc1ccc(Cl)cc1)(Cn1cncn1)c1ccccc1 (stereo not drawn) | 0.449 µM (active) | –
9 | CN(C)C(=S)SSC(=S)N(C)C | 3.2 µM (active) | –
10 | CCOP(=S)(OCC)SCn1c(=O)oc2cc(Cl)ccc21 | 1.16 µM (active) | –
11 | CNC(=S)S | – | inactive
12 | CC1COC(Cn2cncn2)(c2ccc(Oc3ccc(Cl)cc3)cc2Cl)O1 (stereo not drawn) | 0.628 µM (active) | –
13 | COc1nc(C)nc(NC(=O)NS(=O)(=O)c2ccccc2CCC(F)(F)F)n1 | 7.5 µM (active) and 7.14 µM (active) and 7.37 µM (active) | –
14 | COC(=O)N(OC)c1ccccc1COc1ccn(-c2ccc(Cl)cc2)n1 | 1.29 µM (active) | –
15 | CCCN(CCC)c1c([N+](=O)[O-])cc(S(N)(=O)=O)cc1[N+](=O)[O-] | 1.24 µM (active) | –
16 | CO/C=C(/C(=O)OC)c1ccccc1Oc1cc(Oc2ccccc2C#N)ncn1 | 5.8 µM (active) | –
17 | CCON=C(CC)C1=C(O)CC(c2c(C)cc(C)cc2C)CC1=O (stereo not drawn) | 4.22 µM (active) | –
18 | CCOC(=O)CC(SP(=S)(OC)OC)C(=O)OCC (stereo not drawn) | 1.88 µM (active) | –

These compounds were tested against rat CYP3A2, Cyp3a2 (gene 266682) (UniProt P05183) (assay: NVS_ADME_rCYP3A2: NovaScreen (NVS) CYP450-related Enzyme Activity (ADME) Assay for rat CYP3A2 (AID 2283128)).
Chain of rat CYP3A2, Cyp3a2 (gene 266682) (P05183 whole entry, looked up): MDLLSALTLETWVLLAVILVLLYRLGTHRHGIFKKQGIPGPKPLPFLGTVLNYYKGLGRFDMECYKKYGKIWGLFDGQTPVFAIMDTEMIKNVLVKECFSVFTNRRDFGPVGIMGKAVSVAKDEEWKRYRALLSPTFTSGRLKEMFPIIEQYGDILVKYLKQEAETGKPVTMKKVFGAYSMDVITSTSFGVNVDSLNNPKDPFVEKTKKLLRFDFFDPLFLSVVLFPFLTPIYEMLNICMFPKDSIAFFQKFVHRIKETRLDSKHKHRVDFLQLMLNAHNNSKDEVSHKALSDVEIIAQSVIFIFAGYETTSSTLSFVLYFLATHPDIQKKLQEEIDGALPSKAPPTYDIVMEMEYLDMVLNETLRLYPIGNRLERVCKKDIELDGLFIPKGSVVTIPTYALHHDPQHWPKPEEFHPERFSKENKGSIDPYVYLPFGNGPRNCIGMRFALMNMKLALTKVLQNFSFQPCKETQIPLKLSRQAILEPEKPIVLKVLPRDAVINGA
Summary of the method: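 Cell-free rat CYP3A2 enzyme assay with fluorescent substrate, read 0.5 h after dosing. Primary duplicate screen at 10 uM; actives run in concentration-response up to 20 uM, relative to acetonitrile baseline.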

Row | SMILES | AC50 | outcome
19 | Cc1ccc(-c2c(Cl)nc(C#N)n2S(=O)(=O)N(C)C)cc1 | 1.1 µM (active) | –
20 | C=CCC1=C(C)[C@@H](OC(=O)[C@@H]2[C@@H](C=C(C)C)C2(C)C)CC1=O | 7.55 µM (active) | –
21 | COc1ccc(C(c2ccc(OC)cc2)C(Cl)(Cl)Cl)cc1 | – | inactive
22 | OC(c1ccc(Cl)cc1)(c1cncnc1)c1ccccc1Cl (stereo not drawn) | 5.57 µM (active) | –
23 | CN(C)C(=S)SSC(=S)N(C)C | 2.42 µM (active) | –
24 | CCOP(=S)(OCC)SCn1c(=O)oc2cc(Cl)ccc21 | 0.518 µM (active) | –
25 | CC1COC(Cn2cncn2)(c2ccc(Oc3ccc(Cl)cc3)cc2Cl)O1 (stereo not drawn) | 1.35 µM (active) | –
26 | CCCN(CCC)c1c([N+](=O)[O-])cc(S(N)(=O)=O)cc1[N+](=O)[O-] | 2.67 µM (active) | –
27 | C=CCC1=C(C)C(OC(=O)C2C(C=C(C)C)C2(C)C)CC1=O (stereo not drawn) | 6.87 µM (active) | –
28 | O=C(Nc1ccccc1)Nc1ccnc(Cl)c1 | 6.44 µM (active) | –
29 | CO/C=C(/C(=O)OC)c1ccccc1Oc1cc(Oc2ccccc2C#N)ncn1 | 6.6 µM (active) | –
30 | CCON=C(CC)C1=C(O)CC(c2c(C)cc(C)cc2C)CC1=O (stereo not drawn) | 3 µM (active) | –
31 | CS/C(C)=N/OC(=O)N(C)SN(C)C(=O)O/N=C(\C)SC | 3.39 µM (active) | –
32 | CCOC(=O)CC(SP(=S)(OC)OC)C(=O)OCC (stereo not drawn) | 0.306 µM (active) | –

These compounds were tested against human Acetylcholinesterase (AChE), ACHE (gene 43) (UniProt P22303) (assay: NVS_ENZ_hAChE: NovaScreen (NVS) Enzymatic Assay for human Acetylcholinesterase (AChE) (AID 2283129)).
Chain of human Acetylcholinesterase (AChE), ACHE (gene 43) (P22303 whole entry, looked up): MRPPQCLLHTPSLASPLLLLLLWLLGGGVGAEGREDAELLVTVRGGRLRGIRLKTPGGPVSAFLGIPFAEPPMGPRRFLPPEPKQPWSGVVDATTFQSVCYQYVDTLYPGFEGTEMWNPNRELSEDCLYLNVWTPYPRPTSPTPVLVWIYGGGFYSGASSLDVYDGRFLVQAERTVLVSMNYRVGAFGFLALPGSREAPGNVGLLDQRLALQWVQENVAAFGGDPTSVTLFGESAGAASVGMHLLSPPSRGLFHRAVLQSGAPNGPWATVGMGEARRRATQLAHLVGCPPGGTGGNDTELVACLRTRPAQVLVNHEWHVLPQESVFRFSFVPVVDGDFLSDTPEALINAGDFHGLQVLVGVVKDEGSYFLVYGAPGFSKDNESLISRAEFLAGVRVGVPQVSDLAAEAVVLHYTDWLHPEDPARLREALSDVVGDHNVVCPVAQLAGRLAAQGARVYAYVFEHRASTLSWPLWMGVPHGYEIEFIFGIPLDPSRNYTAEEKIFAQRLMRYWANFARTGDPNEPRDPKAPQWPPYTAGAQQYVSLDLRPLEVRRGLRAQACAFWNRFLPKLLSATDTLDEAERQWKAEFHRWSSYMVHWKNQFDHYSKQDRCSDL
Summary of the method: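 Cell-free colorimetric enzyme-activity assay; compounds read 0.33 hour after dosing, loss of signal vs DMSO baseline. Primary screen in duplicate at 25 uM single concentration, with active compounds retested in concentration series.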

Row | SMILES | AC50 | outcome
33 | COC(=O)C=C(C)OP(=O)(OC)OC | 6 µM (active) | –
34 | O=C(O)c1nc(Cl)ccc1Cl | – | inactive
35 | COP(=S)(OC)Oc1nc(Cl)c(Cl)cc1Cl | – | inactive
36 | CN(C)C(=S)SSC(=S)N(C)C | 10.6 µM (active) | –
37 | CNC(=S)S | 39.9 µM (active) | –
38 | CS/C(C)=N/OC(=O)N(C)SN(C)C(=O)O/N=C(\C)SC | 4.85 µM (active) | –

The compounds below were run against human Acid Phosphatase 1 (ACP1), ACP1 (gene 52) (UniProt P24666) (assay: NVS_ENZ_hACP1: NovaScreen (NVS) Enzymatic Assay for human Acid Phosphatase 1 (ACP1) (AID 2283136)).
Chain of human Acid Phosphatase 1 (ACP1), ACP1 (gene 52) (P24666 whole entry, looked up): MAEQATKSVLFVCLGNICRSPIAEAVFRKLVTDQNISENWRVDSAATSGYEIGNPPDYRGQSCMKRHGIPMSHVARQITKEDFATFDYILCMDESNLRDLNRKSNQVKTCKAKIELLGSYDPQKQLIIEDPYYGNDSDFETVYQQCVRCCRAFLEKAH
Summary of the method: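 Recombinant enzyme expressed in Sf9 cells, tested cell-free; activity read by fluorescence with electrophoretic mobility shift separation of substrate and product, 1.5 h after dosing. Primary screen in duplicate at 25 uM, actives then run in concentration series; loss of signal versus DMSO.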

Row | SMILES | outcome | AC50
39 | C=CCC1=C(C)[C@@H](OC(=O)[C@@H]2[C@@H](C=C(C)C)C2(C)C)CC1=O | inactive | –
40 | CNC(=S)S | – | 9.04 µM (active)
41 | CCCN(CCC)c1c([N+](=O)[O-])cc(S(N)(=O)=O)cc1[N+](=O)[O-] | inactive | –

The compounds below were run against human Caspase 5 (CASP5), CASP5 (gene 838) (UniProt P51878) (assay: NVS_ENZ_hCASP5: NovaScreen (NVS) Enzymatic Assay for human Caspase 5 (CASP5) (AID 2283137)).
Chain of human Caspase 5 (CASP5), CASP5 (gene 838) (P51878 whole entry, looked up): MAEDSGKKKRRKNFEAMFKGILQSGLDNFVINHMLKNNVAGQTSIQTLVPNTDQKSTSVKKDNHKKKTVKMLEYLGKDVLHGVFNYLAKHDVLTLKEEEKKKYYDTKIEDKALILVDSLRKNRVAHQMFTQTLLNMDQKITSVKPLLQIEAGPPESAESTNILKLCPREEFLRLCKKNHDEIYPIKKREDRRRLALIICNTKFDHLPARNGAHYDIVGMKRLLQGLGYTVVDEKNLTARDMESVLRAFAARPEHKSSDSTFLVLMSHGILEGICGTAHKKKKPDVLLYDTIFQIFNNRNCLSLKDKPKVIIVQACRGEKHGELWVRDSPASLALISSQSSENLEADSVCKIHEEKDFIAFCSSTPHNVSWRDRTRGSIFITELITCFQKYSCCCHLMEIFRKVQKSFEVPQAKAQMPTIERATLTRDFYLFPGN
Method: NVS_ENZ_hCASP5 is a biochemical, single-readout assay that uses extracted gene-proteins from E. coli in a cell-free assay. Measurements were taken 2 hours after chemical dosing in a 96-well plate.NVS_ENZ_hCASP5 is one of one assay component(s) measured or calculated from the NVS_ENZ_hCASP5 assay. It is designed to make measurements of enzyme activity, a form of enzyme reporter, as detected with fluorescence intensity signals by Fluorescence technology.Data from the assay component NVS_ENZ_hCASP5 was analyzed into 1 assay endpoint. This assay endpoint, NVS_ENZ_hCASP5, was analyzed in the positive analysis fitting direction relative to DMSO as the negative control and baseline of activity. Using a type of enzyme reporter, loss-of-signal activity can be used to understand changes in the enzymatic activity as they relate to the gene CASP5. Furthermore, this assay endpoint can be referred to as a primary readout, because this assay has produced multiple assay endpoints where this one serves a enzymatic activity function. To generalize the intended target to other relatable targets, this assay endpoint is annotated to the protease intended target family, where the subfamily is cysteine protease.
Binding assays used specific radioligands (tritiated, iodinated) with non-radioactive competitive displacement ligands in agonist or antagonist protocols (as indicated) and various reference compounds and inhibitors to titrate specific binding to receptors and transporters. Most enzyme assays (CYPs, kinases, phosphatases, proteases, HDACs) used recombinant protein and specific substrates (fluorescence mostly, some colorimetric and radioactive) and inhibitors, followed by a biochemical separation of substrate and product. All assays for the biochemical HTS were initially run in duplicate at a single concentration (10 uM for CYP450 assays and 25 uM for all others). Assay-chemical combinations meeting a pre-defined threshold (e.g., 30% inhibition and other criteria defined below) were then run in singleton concentration-response format with maximum concentration of 20 uM for CYPs and 50 uM for all others. Each assay was run with positive and negative controls, and concurrent controls on every plate. The follow-up (secondary) screen tested active chemical-pairs in concentration series, as well as a few additional assays not tested in the primary screen, some selected negative inactives, and several cases re-run in the concentration series for confirmatory purposes.

Row | SMILES | AC50 | outcome
42 | COc1ccc(C(c2ccc(OC)cc2)C(Cl)(Cl)Cl)cc1 | 25 µM (active) | –
43 | CCCC1COC(Cn2cncn2)(c2ccc(Cl)cc2Cl)O1 (stereo not drawn) | – | inactive
44 | COc1nc(NC(C)C)nc(NC(C)C)n1 | – | inactive
45 | CNC(=S)S | – | inactive
46 | O=C(Nc1ccccc1)Nc1ccnc(Cl)c1 | – | inactive
47 | CO/C=C(/C(=O)OC)c1ccccc1Oc1cc(Oc2ccccc2C#N)ncn1 | – | inactive

These compounds were tested against human AKT serine/threonine Kinase 1 (AKT1), AKT1 (gene 207) (UniProt P31749) (assay: NVS_ENZ_hAKT1: NovaScreen (NVS) Enzymatic Assay for human AKT serine/threonine Kinase 1 (AKT1) (AID 2283138)).
Chain of human AKT serine/threonine Kinase 1 (AKT1), AKT1 (gene 207) (P31749 whole entry, looked up): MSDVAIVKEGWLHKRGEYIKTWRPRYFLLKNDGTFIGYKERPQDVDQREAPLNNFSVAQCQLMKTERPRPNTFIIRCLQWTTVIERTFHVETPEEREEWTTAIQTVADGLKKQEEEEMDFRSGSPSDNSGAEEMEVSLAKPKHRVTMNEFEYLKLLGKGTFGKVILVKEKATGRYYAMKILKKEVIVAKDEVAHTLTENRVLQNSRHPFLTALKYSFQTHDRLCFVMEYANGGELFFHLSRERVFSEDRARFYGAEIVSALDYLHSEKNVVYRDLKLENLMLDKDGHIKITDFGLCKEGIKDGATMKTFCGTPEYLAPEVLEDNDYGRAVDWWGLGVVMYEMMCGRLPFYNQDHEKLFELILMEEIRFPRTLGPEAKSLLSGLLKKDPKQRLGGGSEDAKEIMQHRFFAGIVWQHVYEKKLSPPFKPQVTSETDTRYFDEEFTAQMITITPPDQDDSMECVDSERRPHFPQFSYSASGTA
Summary of the method: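 Signal loss relative to DMSO, measured by fluorescence after electrophoretic separation of substrate and product, indicates inhibition of recombinant enzyme. Readings at 1 h; screening at 25 uM, follow-up curves up to 50 uM.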

Row | SMILES | outcome | AC50
48 | Cc1ccc(-c2c(Cl)nc(C#N)n2S(=O)(=O)N(C)C)cc1 | inactive | –
49 | CCCCOC(=O)c1ccccc1C(=O)OCCCC | inactive | –
50 | N#Cc1cc(Br)c(O)c(Br)c1 | inactive | –
51 | Oc1ccccc1-c1ccccc1 | inactive | –
52 | CCCCNC(=O)n1c(NC(=O)OC)nc2ccccc21 | inactive | –
53 | CON(C)C(=O)Nc1ccc(Cl)c(Cl)c1 | inactive | –
54 | CCOP(=S)(OCC)SCn1c(=O)oc2cc(Cl)ccc21 | inactive | –
55 | CC1COC(Cn2cncn2)(c2ccc(Oc3ccc(Cl)cc3)cc2Cl)O1 (stereo not drawn) | inactive | –
56 | CCCN(CCC)c1c([N+](=O)[O-])cc(S(N)(=O)=O)cc1[N+](=O)[O-] | inactive | –
57 | CO/C=C(/C(=O)OC)c1ccccc1Oc1cc(Oc2ccccc2C#N)ncn1 | inactive | 14.7 µM (active)
